# Assay results taken from PubChem BioAssay (NCATS).
# Active and inactive are the calls of the source. Calls follow the shape of the dose curve; as a rule, active = well fitted inhibition curve with a large enough effect; inconclusive = small, poorly fitted or top-dose-only effect; inactive = flat fitted curve, though single readings scatter.
# Target: DNA dC->dU-editing enzyme APOBEC-3G (Homo sapiens) (UniProt Q9HC16)
# Assay: qHTS for inhibitors of Vif-A3G interactions: Validation (AID 588379); also: 0% is about no effect
# Settings: Vif-A3G protein interaction assay; series mostly up to 46.1 µM; activity change, negative = inhibition: at the top concentration
# Source text: The recent discovery and characterization of host restriction factors, which provide a potent defense to invading retroviruses, has provided new targets for antiviral drug development. APOBEC3G (A3G) and APOBEC3F (A3F) are potent cytidine deaminases that block HIV-1 replication; HIV-1 expresses the Vif protein, which counteracts A3G and A3F by binding to them and inducing their proteasomal degradation.
# The Vif-A3G and Vif-A3F interactions provide two potential targets for development of small molecules which can interfere with the ability of Vif to degrade A3G or A3F. […] To identify inhibitors that can interfere with Vif mediated degradation of A3G and A3F, we have developed Hela cell lines that stably express A3G or A3F tagged with eYFP at the C-terminal end (A3G-eYFP or A3F-eYFP, respectively) and Vif. In the absence of an inhibitor, Vif induces degradation of A3G-eYFP and A3F-eYFP, and the cells are not fluorescent. In the presence of an inhibitor, it is expected that Vif will be unable to degrade A3G-eYFP and/or A3F-eYFP, resulting in an increase in yellow fluorescence. In this assays Vif A3G was screened against the Molecular Library Small Molecile Repository (MLSMR).
# NIH Chemical Genomics Center [NCGC]
# NIH Molecular Libraries Probe Centers Network [MLPCN]
# Assay Submitter (PI): Vinay Pathak, National Cancer Institute
# 5 uL of 700 cells/well of A3G-YFP cells are dispensed into black, clear bottom plates. The plates are incubated overnight at 37 deg C. 23 nL of compounds are added by pintool. The plates are incubated overnight at 37 deg C and then read on the TTP Acumen (Ex 488/ Em 500-530).
# Sequence of DNA dC->dU-editing enzyme APOBEC-3G (Homo sapiens) (Q9HC16 whole entry, looked up): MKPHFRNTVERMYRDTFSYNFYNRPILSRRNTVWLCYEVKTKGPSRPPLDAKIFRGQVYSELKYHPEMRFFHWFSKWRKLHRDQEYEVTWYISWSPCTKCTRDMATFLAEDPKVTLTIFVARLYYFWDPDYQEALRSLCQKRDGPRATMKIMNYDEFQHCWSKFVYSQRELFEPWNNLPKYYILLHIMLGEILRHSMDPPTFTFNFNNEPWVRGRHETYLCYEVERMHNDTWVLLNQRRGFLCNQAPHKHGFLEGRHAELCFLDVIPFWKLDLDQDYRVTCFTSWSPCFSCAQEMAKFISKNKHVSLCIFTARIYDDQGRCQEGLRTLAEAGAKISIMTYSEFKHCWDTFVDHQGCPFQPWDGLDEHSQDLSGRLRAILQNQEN
row,SMILES,"activity change, negative = inhibition"
1,Cc1noc(NS(=O)(=O)c2ccc(N)cc2)c1C,-4.62% (inactive)
2,O=S(=O)(c1cccc2cnccc12)N1CCCNCC1,-0.0448% (inactive)
3,CC1=NN(c2ccccc2)C(=O)C1,-1.48% (inactive)
4,COc1cc([C@@H]2c3cc4c(cc3[C@H](O)[C@H]3COC(=O)[C@H]23)OCO4)cc(OC)c1OC,-24% (inactive)
5,O=C(O)C1CCCN(CCC=C(c2ccccc2)c2ccccc2)C1 (stereo not drawn),2.46% (inactive)
6,O=C(N[C@H](CO)[C@H](O)c1ccc([N+](=O)[O-])cc1)C(Cl)Cl,-5.12% (inactive)
7,CCOC(=O)c1ccc(OC(=O)CCCCCN=C(N)N)cc1,0.266% (inactive)
8,CCN1CCCC1CNC(=O)c1cc(S(N)(=O)=O)ccc1OC (stereo not drawn),3.98% (inactive)
9,COc1cc2ncnc(Nc3cccc(Cl)c3)c2cc1OC,-0.259% (inactive)
10,NC(=O)c1cccc(N)c1,-1.97% (inactive)
11,O=c1oc2c(O)c(O)cc3c(=O)oc4c(O)c(O)cc1c4c23,3% (inactive)
12,CC[C@H](NC(C)C)[C@H](O)c1ccc(O)c2[nH]c(=O)ccc12,2.44% (inactive)
13,CC(=O)[C@H]1CC[C@H]2[C@@H]3CCC4=CC(=O)CC[C@]4(C)[C@H]3CC[C@]12C,-2.76% (inactive)
